These results are taken from PubChem BioAssay AID686978 (National Center for Advancing Translational Sciences (NCATS), 2013).

Molecules are shown by their SMILES. Out of some 420,000 compounds screened, about 64,000 (15%) were called active. Roughly 27% stayed inconclusive and do not appear here. Calls follow the shape of the dose curve; as a rule, active = well fitted inhibition curve with a large enough effect; inconclusive = small, poorly fitted or top-dose-only effect; inactive = flat fitted curve, though single readings scatter. Not all results are given here. A call without a number means that no potency is given here.
Potency is read from the fitted curve at half-maximal effect.

The experiment is described as follows: qHTS for Inhibitors of human tyrosyl-DNA phosphodiesterase 1 (TDP1): qHTS in cells in absence of CPT. Also: nearly all actives have a fitted effect of over 55% in size. The conditions noted are these: DT40 Tdp1-/- hTDP1 cells, no CPT, ATP luminescence, 48 h; activity change, negative = growth inhibition: at 46.2 µM (top of the series). The text has this: Human tyrosyl-DNA phosphodiesterase 1 (TDP1) is a novel repair gene, and we propose to use it as a new target for anticancer drug development. TDP1 is not an essential protein, but under treatment with topoisomerase I poison (camptothecin: CPT), TDP1 works as a critical factor for cell survival. To directly identify novel TDP1 inhibitors active in a cellular environment, we have knocked-out the Tdp1 gene in chicken DT40 cells (Tdp1-/-) and generated a complemented counterpart cells that contains a stable transfection of the human TDP1 gene (Tdp1-/-;hTDP1 cells). For the primary screen, Tdp1-/-;hTDP1 cells will be exposed to small molecules in the presence or absence of CPT, and their growth kinetics will be evaluated after 48 hours by measuring ATP activity. […] The hit compounds will then be evaluated in the presence or absence of CPT using Tdp1-/- cells. […] In tertiary assays, biochemical gel-based assays will be used to assess whether the hit compounds specifically target TDP1.
To this end, we have screened this cell line against the MLSMR in two primary screens. In one screen we add CPT and in the other we screen in the absence of CPT; this AID represents the screen where CPT was absent.
NIH Chemical Genomics Center [NCGC]
NIH Molecular Libraries Probe Centers Network [MLPCN]
Assay Submitter (PI): Yves Pommier, NCI
DT40-hTDP1 cells without 20 nM Camptothecin (add 20 microL of DMSO in 1 L of cell culture medium) were dispensed at 400 cells/5microL/well in tissue culture treated 1536-well white wall/solid bottom assay plates (Greiner Bio-One North America, NC, U.S.A.) using a Multidrop Combi 8 channel dispenser (Thermo Fisher, Waltham, MA, USA). 23 nL compounds and controls were transferred using the pin tool (Kalypsys, San Diego, CA, USA) to the assay plates. The assay plates were then incubated at 37 masculineC for a minimum 48 hr. Three microL of Cell Titer Glo solution was added to the plates and incubated at RT in dark for 30 min. Luminescence was read using ViewLux (Perkin Elmer) with 1 sec exposure slow speed, high gain and 2x binning.
Turning to `COc1ccc(-c2cc(=O)c3c(O)cc(O[C@@H]4O[C@H](CO[C@@H]5O[C@@H](C)[C@H](O)[C@@H](O)[C@H]5O)[C@@H](O)[C@H](O)[C@H]4O)cc3o2)cc1O`, the Potency result was “inactive”. In the case of `Cc1cccc(C(=O)Nc2ccc(S(=O)(=O)N3CCCCC3c3cccnc3)cc2)c1` (stereo unspecified), the Potency was 18.4 µM (active). Take `CCOc1ccc(NC(=O)CN(C)CC(=O)NC(C)c2ccccc2)cc1OCC` (stereo unspecified): the Potency result is “inactive”.

On to `O=C(CN1C(=O)NC2(CCOc3ccccc32)C1=O)NCc1ccc(F)cc1` (stereo unspecified), for which the Potency entry is “inactive”. Consider `COc1ccc(-n2cnc3cc(C(=O)NC4CCCC4)ccc32)cc1`, for which the Potency result was “inactive”.

As for `O=C(COC(=O)c1ccc(F)c(S(=O)(=O)N2CCOCC2)c1)NCc1ccc2c(c1)OCO2`, the Potency result is “inactive”. To `O=C(c1cc(-c2cccc(O)c2)on1)N1CCc2ccccc2C1` belongs “inactive”; to `CCOc1ccc(Nc2ncnc3scc(-c4ccc(OC)cc4)c23)cc1`, 18.4 µM (active). Take `COc1ccc(C2COC(=O)C2=N)c(NC(=O)c2ccccc2)c1` (stereo unspecified): the Potency result was “inactive”.

For the compound `Cc1ccc(CN2CCNC(=O)C2CC(=O)NCc2csc(C(C)C)n2)cc1` (stereo unspecified), the Potency result is “inactive”. To `CC(NC(=O)Nc1ccccc1)C(c1cccs1)N1CCN(c2ccccc2)CC1` (stereo unspecified) belongs 23.1 µM (active). Under `O=C(Nc1cccc(Cl)c1)Nc1ccccc1NS(=O)(=O)c1cccs1` stands “inactive”; under `S=c1[nH]nc(-c2cccs2)n1/N=C/c1cccs1`, “inactive”.

For `O=C(CSc1nnc(-c2ccncc2)n1-c1ccccc1)Nc1ccc(Cl)c(Cl)c1`, the Potency result was “inactive”. To `Cc1ccc(S(=O)(=O)N(CC(=O)NCCSC2CCCCC2)c2ccccc2F)cc1` belongs 18.4 µM (active); to `COC(=O)c1cc(OCC(=O)NC2CCCc3ccccc32)cc(C(=O)OC)c1` (stereo unspecified), “inactive”; to `CC(C)C[C@H](NC(=O)NCCc1ccc(Cl)cc1)C(=O)O`, “inactive”. Under `O=C(CN1CCC(O)(c2ccccc2)CC1)Nc1ccc2c(c1)OCCO2` stands “inactive”. For `FC(F)(F)c1nnc2c3ccccc3c(Cl)nn12`, the Potency was 6.51 µM (active). Under `CC(C)C(C(=O)NC1CCCCC1)N(CC1CCCO1)C(=O)CNS(=O)(=O)c1ccc(F)cc1` (stereo unspecified) stands “inactive”. Under `NC(=O)C1=C[C@@H](c2ccc3c(c2)OCO3)C[C@@H](OCCCCO)O1` stands “inactive”; under `O=[N+]([O-])c1ccc(S(=O)(=O)N2CCN(c3nc(-c4ccccc4)nc4ccccc34)CC2)cc1`, “inactive”; under `CNC[C@H]1OCc2cnnn2CCCC(=O)N([C@H](C)CO)C[C@@H]1C`, “inactive”. As for `CC(C)Cc1nnc(NC(=O)CN2C(=O)NC3(CCCCC3)C2=O)s1`, the Potency result is “inactive”. To `Cc1ccccc1NC(=O)c1cc(S(=O)(=O)Nc2cccc(C(=O)O)c2)ccc1Cl` belongs “inactive”; to `CCC(CC)C(=O)N1CCN(c2cccc(C)c2C)CC1`, 11.6 µM (active); to `COC(=O)c1cccc(C(=O)N2CCC(CCC(=O)NCc3ccc(F)cc3)CC2)c1`, “inactive”. For `Cc1ccc(-n2c(SCC(=O)Nc3cccc(F)c3)nc3c(oc4ccccc43)c2=O)cc1C`, the Potency entry is “inactive”. For the compound `CCOC(=O)c1[nH]cnc1C(=O)Nc1ccccc1C`, the Potency result was “inactive”. To `CC(=O)c1c(C)[nH]c(C(=O)OCC(=O)Nc2sc3c(c2C#N)CCCC3)c1C` belongs 16.4 µM (active); to `Cc1nc2ccccc2n1C(=O)N1CCOCC1`, “inactive”.

With `CCc1ccc(C(=O)NC(=S)Nc2ccccc2N2CCOCC2)cc1`, the Potency entry is “inactive”. Take `Cc1ccc(S(=O)(=O)N(C)c2ccc(OCC(=O)OCC(=O)N(CC#N)c3ccccc3)cc2)cc1`: the Potency entry was “inactive”. To `O=C(NCc1ccncc1)C1CCN(C(=O)c2cccc(Cl)c2)CC1` belongs “inactive”; to `CC(C)CN(CC(C)C)C(=O)CN1c2cccc3cccc(c23)S1(=O)=O`, “inactive”; to `CCCCn1c(SCc2ncc(-c3ccccc3)o2)nc2cc(S(N)(=O)=O)ccc21`, 9.2 µM (active). Under `COc1ccccc1-c1cc(C(=O)NCCCn2ccnc2)no1` stands “inactive”; under `Cc1cccc(CSc2nc3ccncc3n2Cc2ccc(C(=O)O)cc2)c1`, “inactive”. To `CCOc1ccc(NC(=O)c2ncoc2-c2ccco2)cc1` belongs “inactive”. Consider `COc1cccc(CNC(=O)CCCC(=O)Nc2cccc([N+](=O)[O-])c2)c1`, for which the Potency result was “inactive”. Under `COCCNc1cc(-c2c(C)noc2C)ncn1` stands “inactive”; under `Cc1ccc(NC(=O)CSCC(=O)Nc2sccc2C#N)cc1`, “inactive”; under `COc1cccc(C(=O)Nc2c3c(nn2-c2cccc(C)c2C)CS(=O)(=O)C3)c1OC`, 15.8 µM (active). `CCCC(C)C(=O)OCC(=O)Nc1c(Br)cc(C)cc1Br` (stereo unspecified): the Potency result is “inactive”. To `Cc1n[nH]c(=O)c2c(NC(=O)CSc3ccccc3F)oc(C)c12` belongs “inactive”.

For the compound `CCOc1cc(NC(=O)Nc2ccccc2)c(OCC)cc1NC(=O)CC`, the Potency entry is “inactive”. Consider `CC(C)(C)C(=O)CCN1C(=O)C2(OCCO2)c2ccccc21`, for which the Potency entry is “inactive”. Under `COc1ccc(C(CC(=O)O)NC(=O)Cc2ccccc2)cc1` (stereo unspecified) stands “inactive”. Take `CN1CCC(=NNC(=O)c2ccc(N(Cc3ccc(Cl)cc3)S(C)(=O)=O)cc2)CC1`: the Potency result was “inactive”.

On to `CCCc1nc(N2CCN(C)CC2)c2sc(=S)n(-c3ccccc3)c2n1`, for which the Potency was 16.4 µM (active).

Turning to `COc1ccc(CCNC(=O)CSc2nnc3ccc(-c4ccncc4)nn23)cc1`, the Potency result is “inactive”.
